Laboratory results taken from PubChem BioAssay (NCATS).
Where “and” joins values, the source holds several entries; their conditions need not be identical. Identical values can stand only once. Records with an inconclusive call do not appear. A number with no mark means an inactive call. Calls of active or inactive are those of the source. Unless noted, calls follow the shape of the dose curve; as a rule, active = well fitted inhibition curve with a large enough effect; inconclusive = small, poorly fitted or top-dose-only effect; inactive = flat fitted curve, though single readings scatter. Numbered stars: 1 amine (or outer) side, 2 acyl side, 3 side chain; on linkers, the order of the positions; unused ones are H or OH. Bridge positions count the residues as written; N and C are the ends. Square brackets hold non-standard residues; d marks the D form. Peptide text beside a SMILES is read from it. I, II: the chains in the order shown. Actinocin(9to1) = Cc1c2oc3c(C)ccc(C(=O)[*:1])c3nc-2c(C(=O)[*:2])c(N)c1=O; NMeV = CN[C@H](C(=O)O)C(C)C; Sar = CNCC(=O)O

Biological target: Retinoic acid receptor RXR-alpha (Homo sapiens) (UniProt P19793)
Assay: qHTS assay for small molecule antagonists of retinoid X receptor alpha signaling (AID 588546; active = well fitted inhibition curve with a large enough effect in the signal ratio, with a control signal flat, not every such curve was filed as active; the % refers to the signal ratio;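 as to max response: cells stimulated with 9-cis-retinoic acid as agonist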)
Details: HEK293T RXRa-UAS-bla, beta-lactamase ratio, antagonist mode
Outline: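 Beta-lactamase reporter inhibition, read as CCF4 fluorescence ratio (ex 405, em 460/530 nm) after 2 h at RT. HEK293T UAS-bla cells, 2500/well, were stimulated with 9-cis-RA at 500 or 100 nM final alongside test compound for 18 h at 37 C.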
% is scaled to controls: 0 for no effect and ±100 for the full control effect; potency is read from the fitted curve at half-maximal effect.

Retinoic acid receptor RXR-alpha (Homo sapiens), sequence (P19793 whole entry, looked up): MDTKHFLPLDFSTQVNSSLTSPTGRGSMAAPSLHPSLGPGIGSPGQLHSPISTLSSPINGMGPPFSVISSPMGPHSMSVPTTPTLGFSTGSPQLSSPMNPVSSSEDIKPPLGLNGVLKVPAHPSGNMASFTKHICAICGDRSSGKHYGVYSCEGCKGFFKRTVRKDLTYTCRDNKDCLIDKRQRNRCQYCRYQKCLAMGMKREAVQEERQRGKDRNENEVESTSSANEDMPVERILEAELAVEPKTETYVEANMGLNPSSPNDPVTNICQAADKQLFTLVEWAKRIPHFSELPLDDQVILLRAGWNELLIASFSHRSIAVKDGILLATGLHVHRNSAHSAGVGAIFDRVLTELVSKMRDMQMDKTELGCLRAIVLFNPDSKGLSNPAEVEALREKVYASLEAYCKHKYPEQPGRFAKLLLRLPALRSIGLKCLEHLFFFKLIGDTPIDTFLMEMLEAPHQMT

Compound	max response	Potency
O=C1OC(c2ccc(O)cc2)(c2ccc(O)cc2)c2ccccc21	-28%	
O=c1ccc2ccccc2o1	19.9% and -2.2% and -3.66%	
CN(C)/N=N/c1nc[nH]c1C(N)=O	17.7%	
CC(O)C(=O)O (stereo not drawn)	2.3%	
CC(C)(Oc1ccc(Cl)cc1)C(=O)O	2.91%	
Nc1ccc(C(=O)O)cc1	-5.07%	
CN(C)C(=S)SC(=S)N(C)C	-27.1%	
COc1cccc2c1C(=O)c1c(O)c3c(c(O)c1C2=O)C[C@@](O)(C(=O)CO)C[C@@H]3O[C@H]1C[C@H](N)[C@H](O)[C@H](C)O1		2 µM (active)

Biological target: Thyroid hormone receptor beta (Homo sapiens) (UniProt P10828)
Assay: qHTS assay for small molecule antagonists of thyroid hormone receptor beta signaling (AID 588547; active = well fitted inhibition curve with a large enough effect in the signal ratio, with a control signal flat, not every such curve was filed as active; the % refers to the signal ratio;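 as to activity change % (negative = inhibition): cells stimulated with 0.4 nM T3 agonist during compound exposure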)
Details: TR-UAS-bla HEK293, beta-lactamase ratio, antagonist mode, 18 h
Outline: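 Inhibition of T3-driven (0.4nM final) beta-lactamase reporter activity was measured over 0.59 nM to 92 uM compound after 18 h at 37 C. The cells were GripTite HEK293 TR-UAS-bla in charcoal/dextran-stripped serum, with CCF4 ratio read-out and IC50 from Hill fits.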

Thyroid hormone receptor beta (Homo sapiens), sequence (P10828 whole entry, looked up): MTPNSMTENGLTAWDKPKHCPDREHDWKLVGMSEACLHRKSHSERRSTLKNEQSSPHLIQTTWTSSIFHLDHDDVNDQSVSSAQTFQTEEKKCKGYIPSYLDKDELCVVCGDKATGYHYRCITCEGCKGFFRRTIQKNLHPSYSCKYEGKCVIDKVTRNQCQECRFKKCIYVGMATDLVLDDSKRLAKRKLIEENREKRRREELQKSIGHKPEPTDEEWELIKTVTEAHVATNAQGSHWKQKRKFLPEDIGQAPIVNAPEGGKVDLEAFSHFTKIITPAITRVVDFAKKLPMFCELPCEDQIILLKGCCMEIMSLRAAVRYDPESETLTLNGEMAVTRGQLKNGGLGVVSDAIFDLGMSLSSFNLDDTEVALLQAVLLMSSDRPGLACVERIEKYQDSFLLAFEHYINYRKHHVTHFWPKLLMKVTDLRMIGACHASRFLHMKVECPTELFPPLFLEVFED

Compound	activity change % (negative = inhibition)	Potency
CC(O)(P(=O)(O)O)P(=O)(O)O	-8.4%	
CCCCCCc1ccc(O)cc1O	-14.5% and -21.9%	
C[C@H]1C[C@H]2[C@@H]3CCC4=CC(=O)C=C[C@]4(C)[C@@]3(Cl)[C@@H](O)C[C@]2(C)[C@@]1(O)C(=O)CO	1.92%	
COc1cccc2c1C(=O)c1c(O)c3c(c(O)c1C2=O)C[C@@](O)(C(C)=O)C[C@@H]3O[C@H]1C[C@H](N)[C@H](O)[C@H](C)O1		5.01 µM (active)
Cc1cc(=O)n(-c2ccccc2)n1C	5.56%	
COC1=CC(=O)C[C@@H](C)[C@]12Oc1c(Cl)c(OC)cc(OC)c1C2=O	-47.5%	
Cc1c2oc3c(C)ccc(C(=O)N[C@@H]4C(=O)N[C@H](C(C)C)C(=O)N5CCC[C@H]5C(=O)N(C)CC(=O)N(C)[C@@H](C(C)C)C(=O)O[C@@H]4C)c3nc-2c(C(=O)N[C@@H]2C(=O)N[C@H](C(C)C)C(=O)N3CCC[C@H]3C(=O)N(C)CC(=O)N(C)[C@@H](C(C)C)C(=O)O[C@@H]2C)c(N)c1=O (I: T[dV]P[Sar][NMeV] / II: T[dV]P[Sar][NMeV]; ester I:1-I:C, II:1-II:C; linker I:N-II:N via Actinocin(9to1))		0.0501 µM (active)
CC(=O)Oc1ccc(C(c2ccc(OC(C)=O)cc2)c2ccccn2)cc1	5.36%	
O=C1OC(c2ccc(O)cc2)(c2ccc(O)cc2)c2ccccc21	-18.5% and 8.75%	
O=c1ccc2ccccc2o1	-6.73% and 13.3% and -20.8%	
CN(C)/N=N/c1nc[nH]c1C(N)=O	-19.3%	
CC(O)C(=O)O (stereo not drawn)	-8.09%	
O=C(O)CCCCC(=O)O	0.209%	
Nc1ccc(C(=O)O)cc1	15.2%	
CN(C)C(=S)SC(=S)N(C)C	10.8%	
COc1cccc2c1C(=O)c1c(O)c3c(c(O)c1C2=O)C[C@@](O)(C(=O)CO)C[C@@H]3O[C@H]1C[C@H](N)[C@H](O)[C@H](C)O1		5.62 µM (active) and 4.47 µM (active)
Oc1c(I)cc(Cl)c2cccnc12	-33.1%	

Biological target: Voltage-gated inwardly rectifying potassium channel KCNH2 (Homo sapiens) (UniProt Q12809)
Assay: qHTS Assay for Small Molecule Inhibitors of the Human hERG Channel Activity (AID 588834);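 also: lower thallium flux fluorescence means stronger hERG block; nearly all actives have a fitted effect of over 50% in size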; as to activity change, negative = inhibition: top concentration of the series differs between compounds
Details: U2OS BacMam hERG, FluxOR thallium flux fluorescence; series mostly up to 46.1 µM; activity change, negative = inhibition: at the top concentration
Outline: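 U2OS cells transduced with hERG via BacMam (MOI ~100), plated 2000/well, loaded with FluxOR thallium dye, compound ~10 min, then stimulation buffer; fluorescence decrease read kinetically; AC50 from Hill fits.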

Voltage-gated inwardly rectifying potassium channel KCNH2 (Homo sapiens), sequence (Q12809 whole entry, looked up): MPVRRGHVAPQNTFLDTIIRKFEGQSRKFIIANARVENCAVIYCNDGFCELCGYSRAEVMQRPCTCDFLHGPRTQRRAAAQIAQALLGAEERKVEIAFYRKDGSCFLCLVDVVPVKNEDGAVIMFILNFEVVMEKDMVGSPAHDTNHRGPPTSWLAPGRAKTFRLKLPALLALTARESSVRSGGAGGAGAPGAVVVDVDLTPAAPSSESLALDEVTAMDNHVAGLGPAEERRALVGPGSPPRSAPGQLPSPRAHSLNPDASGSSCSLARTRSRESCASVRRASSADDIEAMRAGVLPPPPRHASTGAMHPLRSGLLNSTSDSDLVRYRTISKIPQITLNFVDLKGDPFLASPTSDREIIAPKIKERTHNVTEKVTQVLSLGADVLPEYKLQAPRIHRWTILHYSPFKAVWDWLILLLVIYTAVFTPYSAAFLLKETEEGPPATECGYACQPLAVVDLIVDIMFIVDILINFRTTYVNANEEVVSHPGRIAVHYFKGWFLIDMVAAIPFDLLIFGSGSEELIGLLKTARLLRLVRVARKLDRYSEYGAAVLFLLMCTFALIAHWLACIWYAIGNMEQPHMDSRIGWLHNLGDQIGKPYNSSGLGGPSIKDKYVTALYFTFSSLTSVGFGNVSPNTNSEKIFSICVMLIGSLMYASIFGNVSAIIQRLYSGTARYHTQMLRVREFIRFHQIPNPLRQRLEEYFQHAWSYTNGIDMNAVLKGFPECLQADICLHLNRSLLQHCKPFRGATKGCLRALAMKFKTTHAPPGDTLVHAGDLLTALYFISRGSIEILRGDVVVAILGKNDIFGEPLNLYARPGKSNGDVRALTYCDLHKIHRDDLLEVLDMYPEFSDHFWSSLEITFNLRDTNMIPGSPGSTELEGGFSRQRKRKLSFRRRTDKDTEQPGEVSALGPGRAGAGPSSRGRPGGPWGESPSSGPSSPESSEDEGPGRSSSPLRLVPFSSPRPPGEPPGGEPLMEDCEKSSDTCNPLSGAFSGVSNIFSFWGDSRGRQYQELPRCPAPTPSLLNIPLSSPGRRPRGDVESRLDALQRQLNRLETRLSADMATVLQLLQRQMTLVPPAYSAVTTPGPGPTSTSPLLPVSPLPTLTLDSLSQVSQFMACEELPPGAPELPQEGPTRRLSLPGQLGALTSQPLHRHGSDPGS

Compound	Potency	activity change, negative = inhibition
CCCCCCc1ccc(O)cc1O	inactive	
C[C@H]1C[C@H]2[C@@H]3CCC4=CC(=O)C=C[C@]4(C)[C@@]3(Cl)[C@@H](O)C[C@]2(C)[C@@]1(O)C(=O)CO		10.8%
COc1cccc2c1C(=O)c1c(O)c3c(c(O)c1C2=O)C[C@@](O)(C(C)=O)C[C@@H]3O[C@H]1C[C@H](N)[C@H](O)[C@H](C)O1	inactive	
CC1(C)O[C@@H]2C[C@H]3[C@@H]4C[C@H](F)C5=CC(=O)C=C[C@]5(C)[C@H]4[C@@H](O)C[C@]3(C)[C@]2(C(=O)CO)O1		-3.53% [at 20.6 µM]
COc1cccc(OC)c1C(=O)N[C@@H]1C(=O)N2[C@@H]1SC(C)(C)[C@@H]2C(=O)O		-3.09%
NC(=NCCCCCCN=C(N)/N=C(\N)Nc1ccc(Cl)cc1)/N=C(\N)Nc1ccc(Cl)cc1		2.59%
C=CCc1ccc(O)c(OC)c1	inactive	
Cc1cc(=O)n(-c2ccccc2)n1C		11.3%
CCC(NC(C)C)C(O)c1ccc(O)c(O)c1 (stereo not drawn)		30.8%
NC[C@H]1O[C@H](O[C@H]2[C@H](O[C@@H]3O[C@H](CO)[C@@H](O)[C@H]3O)C(O)[C@H](N)C[C@@H]2N)[C@H](N)[C@@H](O)[C@@H]1O (stereo partly drawn)		-0.771% [at 20.6 µM]
C=C(CC)C(=O)c1ccc(OCC(=O)O)c(Cl)c1Cl		0.538% [at 92.2 µM]
Cc1c2oc3c(C)ccc(C(=O)N[C@@H]4C(=O)N[C@H](C(C)C)C(=O)N5CCC[C@H]5C(=O)N(C)CC(=O)N(C)[C@@H](C(C)C)C(=O)O[C@@H]4C)c3nc-2c(C(=O)N[C@@H]2C(=O)N[C@H](C(C)C)C(=O)N3CCC[C@H]3C(=O)N(C)CC(=O)N(C)[C@@H](C(C)C)C(=O)O[C@@H]2C)c(N)c1=O (I: T[dV]P[Sar][NMeV] / II: T[dV]P[Sar][NMeV]; ester I:1-I:C, II:1-II:C; linker I:N-II:N via Actinocin(9to1))	inactive	
CC(=O)Oc1ccc(C(c2ccc(OC(C)=O)cc2)c2ccccn2)cc1		38.1%
O=C1OC(c2ccc(O)cc2)(c2ccc(O)cc2)c2ccccc21	15.8 µM (active)	
O=c1ccc2ccccc2o1	inactive	

Compound	Potency	activity change, negative = inhibition
Oc1ccc(O)cc1	inactive	
CN(C)/N=N/c1nc[nH]c1C(N)=O	inactive	
COc1c(C)c2c(c(O)c1C/C=C(\C)CCC(=O)O)C(=O)OC2		-4.34% [at 20.6 µM]
CC(O)C(=O)O (stereo not drawn)	inactive	
O=C(O)CCCCC(=O)O	inactive	
CC(C)(Oc1ccc(Cl)cc1)C(=O)O		2.67%
Nc1ccc(C(=O)O)cc1	inactive	
COc1ccc(OC)c(C(O)CNC(=O)CN)c1 (stereo not drawn)		1.56% [at 20.6 µM]
CN(C)C(=S)SC(=S)N(C)C		-20.6%
C[C@]12CC[C@@H]3c4ccc(O)cc4CC[C@H]3[C@@H]1C[C@@H](O)[C@@H]2O		-0.14%
Cc1cc(N)c2cc(NC(=O)Nc3ccc4nc(C)cc(N)c4c3)ccc2n1		23.9%
NC(=O)CC[C@@H]1NC(=O)[C@H](Cc2ccccc2)NC(=O)[C@H](Cc2ccc(O)cc2)NC(=O)CCSSC[C@@H](C(=O)N2CCC[C@H]2C(=O)N[C@@H](CCCN=C(N)N)C(=O)NCC(N)=O)NC(=O)[C@H](CC(N)=O)NC1=O		4.89%
COc1cccc2c1C(=O)c1c(O)c3c(c(O)c1C2=O)C[C@@](O)(C(=O)CO)C[C@@H]3O[C@H]1C[C@H](N)[C@H](O)[C@H](C)O1	inactive	
C/C=C/c1ccc(OC)cc1		-8.76%
Oc1c(I)cc(Cl)c2cccnc12		136%
